High-throughput results from PubChem BioAssay.
Pf growth 96h: P. falciparum growth inhibition at 96 hours | 320,000 tested, 6.9% active | P. falciparum luciferase reporter growth, 96 h | Potency, µM (titrated, usually from 28.7 µM), for inactives: top-dose activity change, negative = inhibition, actives largely listed as inhibitors | AID 504834; further: potency means the concentration at half of the fitted maximal effect; on the % scale 0 is the no-effect control and ±100 the full control effect
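Erythrocytes infected with luciferase-expressing P. falciparum were dispensed at 2% hematocrit and 0.05% parasitemia (final), then incubated with compounds 96 hours at 37 C in 5% CO2. Luminescence after detection reagent addition reported growth.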
Cycloheximide cs: counter-screen hit for Shiga toxin inhibitors, cycloheximide | cell reporter, cycloheximide protein synthesis inhibition counterscreen | max response, % | 300,000 tested, 12% active | AID 2314; in the data active means max response mostly above about 13%, no sharp cut-off; inactive means mostly below about 14%; further: read at 38.3 µM for the half of the compounds with a filed dose; 0% is about no effect
Shiga toxin inh: blocks Shiga toxin action in Vero cells | Vero cells, Shiga toxin protein synthesis inhibition reporter | inhibition, % at 38.7 µM | 290,000 tested, 9.2% active | AID 2315; in the data active means inhibition mostly above about 28%, no sharp cut-off; inactive means mostly below about 43%; further: 0% is about no effect
Pf growth 48h: P. falciparum growth inhibition at 48 hours (one generation). P. falciparum luciferase growth in erythrocytes, 48 h. Potency, µM (doses to about 28.7 µM), for the others: at the top dose activity change, negative = inhibition, hits mostly inhibitors. 310,000 tested, 5.9% active; further: potency means the concentration at half of the fitted maximal effect; on the % scale 0 is the no-effect control and ±100 the full control effect
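In quantitative HTS format, infected erythrocytes bearing luciferase-reporter parasites were treated for a single generation at 37 C. Luminescence after adding detection reagent served as the growth measure.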
NS1 inh: blocks influenza NS1 protein function | AID 2326 | Potency, µM (highest dose often 46.1 µM), inactives show at the highest dose activity, positive = more growth | 270,000 tested, 0.4% active; calls by dose curve; further: potency means the concentration at half of the fitted maximal effect; actives are rising curves; nearly all actives have a fitted effect of over 50% in size
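Read-out: OD600 growth recovery of NS1-expressing budding yeast. Cells grown overnight at 30C in -URA glucose medium, washed, resuspended and diluted 1:100 in 2% galactose assay medium, pH 6.0. Same strain lacking NS1 served as positive control.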
* = called active by the depositor; u = inconclusive; x = no result given; + = active, no number; ! = a repeat was not active. Most compounds without a hit are left out; they make up all but 21% or so of the library. Unless noted, the call rests on the fitted dose curve; in most records, active means well fitted inhibition curve with a large enough effect; inconclusive means small, poorly fitted or top-dose-only effect, or another doubt; inactive means no such curve, though single readings can be large or run the other way.

SMILES	Pf growth 96h	Cycloheximide cs	Shiga toxin inh	Pf growth 48h	NS1 inh
COc1cccc(CC(NC(C)=O)C(=O)NC2CCN(S(=O)(=O)c3ccc(F)cc3)CC2)c1OC (centres undefined)	3%	-3	15	-2%	2%
COC(=O)c1ccc(COc2ccc(C(=O)c3ccccc3)cc2)o1	33%	1	2	19%	2%
O=c1c2ccccc2nc2n1CC/C2=C/N1CCN(c2cccc(C(F)(F)F)c2)CC1	15%	-4	-29	u	u
COc1ccc(-c2cc3c(=O)n(CC(=O)NCCCN4CCN(Cc5ccccc5)CC4)ncn3n2)cc1	-2%	28*	31	29%	-4%
N/C(=N\OC(=O)c1ccc2ccccc2c1)c1ccc(Br)cc1	293%	6	19	13µM*	3%
CCCC(C)NC(=O)CSCc1ccc(OC)cc1 (centres undefined)	0%	-1	2	-1%	-5%
OCC[C@@H]1C[C@@H](O)[C@H](O)[C@]2(Cc3ccccc3CCO2)O1	48%	-1	3	19%	5%
O=C(Nc1cccc([N+](=O)[O-])c1)Nc1cccc([N+](=O)[O-])c1	u	7	-5	u	x
CCc1c(C)[nH]n(-c2nc(-c3cccc([N+](=O)[O-])c3)cs2)c1=O	8%	22*	23*	-4%	30%
CC(C)(C)c1ccc(NC(=O)C(=O)C2C(=O)Nc3ccccc32)cc1 (centres undefined)	-1%	32*	49*	-5%	x
Cc1ccc2nc(N3CCN(Cc4ccc(F)cc4)C3=O)c(C)cc2c1	x	20*	41	25%	-171%
CCC(NC(=S)NC1CCCCC1)c1ccc(C)cc1 (centres undefined)	7.4µM*	-2	-3	u	-87%
COc1ccc(Cc2nnc(N/N=C/c3ccc(O)cc3O)[nH]c2=O)cc1OC	u	1	14	4.1µM*	u
[NH-]c1ncnc2c1N=C[N+]2=CC=CCO	0%	-3	-10	2%	4%
O=C(NC1CCCCC1)C1(S(=O)(=O)c2ccc(Cl)cc2)CC1	25%	-5	-4	-8%	-9%
CC(C)Oc1ccc(C(=O)/C(=C\c2cccs2)c2nc3ccccc3o2)cc1	u	38*	+	u	21%
CC(C)C[C@@H](CO)N1CCN(CCc2ccccc2)CCC1=O	37%	-3	3	13%	-14%
COc1ccccc1NC(=O)CSc1nnc(COc2ccccc2OC)n1C	-3%	-5	-12	-10%	-6%
COCCNC(=O)c1onc(CSc2ccc(C(C)C)cc2)c1C(=O)O	147%	-3	-11	44%	2%
Cc1noc(C)c1S(=O)(=O)N1CCCC(C(=O)c2cccc(OC(C)C)c2)C1 (centres undefined)	14%	-3	-5	u	-1%
COc1ccc(Cl)cc1NC(=O)CN(C)C(=O)Cc1ccc2c(c1)CCC2	0%	5	36	u	-27%
COc1ccccc1C(=O)NC1CCN(C(=O)Nc2ccc(C)cc2)CC1	u	-4	-6	-25%	6%
COc1cc2c3c(c1OC)C1(C=CC(=O)C=C1)CC3N(C(=O)CCC(=O)O)CC2 (centres undefined)	-26%	-3	-6	2.1µM*	-2%
c1ccc(-c2cc3nccc(-c4ccccn4)n3n2)cc1	335%	45*	94*	247%	-10%
COc1cc(-c2nc3ccc(N4CCN(C)CC4)cc3[nH]2)cc(OC)c1OC	3.7µM*	26	48	9.3µM*	x
SMILES	Pf growth 96h	Cycloheximide cs	Shiga toxin inh	Pf growth 48h	NS1 inh
CCC(=O)Nc1c(C)c(CC)nc2ccccc12	-17%	1	-10	u	-10%
O=C(CSc1ccsc1[N+](=O)[O-])Nc1cccc(F)c1	17%	21*	30	18%	x
CCN(CC)CCN1C(=O)c2oc3ccccc3c(=O)c2C1c1ccc(C)cc1 (centres undefined)	2.6µM*	13	3	3.3µM*	-3%
Cc1cccc(-n2ncc3c(NC4CCCCC4)ncnc32)c1	-11%	46*	75*	103%	-13%
CCOc1cc(C(=O)NN=C2CCCC2)cc(OCC)c1OCC	u	-2	-10	59%	10%
CC(C)C(=O)N=C1SC2CS(=O)(=O)CC2N1Cc1ccccc1 (centres undefined)	7%	-2	-6	2%	3%
COc1ccc(NC(=O)CN2C(=O)NC(CC(C)C)C2=O)cc1S(=O)(=O)N1CCOCC1 (centres undefined)	8%	x	x	1%	x
COc1ccc(CNC(=O)CSc2ncnc3nc[nH]c23)cc1	7%	-6	-11	-3%	u
CCn1c(=O)c2sccc2n2c(CCCC(=O)NC3CCN(Cc4ccccc4)CC3)nnc12	13µM*	-6	-5	11%	6%
CC(=O)C1=C(O)C(=O)N(CCNCCO)C1c1ccccc1 (centres undefined)	117%	-3	-10	-16%	3%
CC(=O)N1CCC(O)(c2cccc(C(F)(F)F)c2)CC1	-7%	-4	-19	-8%	-3%
COc1ccc(NC(=O)c2cc3c(COC(C)=O)cnc(C)c3oc2=Nc2cccc(C(=O)O)c2)c(OC)c1	-9%	9	-5	u	-2%
C[N+](C)(C)CCN(Cc1cccs1)c1ccccn1	x	x	x	x	-8%
Nc1nonc1C(=O)NCCNS(=O)(=O)c1ccc(F)cc1	2.9µM*	-2	-12	15%	2%
C/C(=C\C(=O)c1ccc(C)o1)Nc1ccc2c(c1)OCO2	31%	23*	49*	-11%	-3%
COCCNC(=S)N(CCc1c(C)[nH]c2ccccc12)Cc1cccnc1	u	-3	43	u	-3%
COc1ccc(N(C(=O)c2ccncc2)S(=O)(=O)c2cccc([N+](=O)[O-])c2)cc1	u	-2	25	10%	-15%
CCCc1ccc2oc(C(=O)N(C)Cc3cnccn3)c(C)c2c1	10µM*	-5	-19	2%	12%
O=C(Cc1ccc(Cl)cc1)Nc1ccc(Br)cn1	u	36*	72*	61%	-3%
COc1cc(/C=N/NC(=O)CCC(=O)Nc2ccc(Br)cc2)ccc1O	29%	-5	-7	-1%	u
